About 3,700 (7%) of roughly 53,000 sequences were called active.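 Rule for the calls: active = gene knockdowns whose robust z-score for IL-1 alpha signal is at least 2 or at most -2, so actives lie on both sides; inactive = the rest.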 Only a selection was taken, and actives are over-represented in it overall.
Test: Components of the Cytosolic LPS Sensing Pathway: Gene Identification via Genome-wide siRNA Screen;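 note: robust z of the log signal after scaling to non-targeting control siRNA wells of the plate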
Details: RAW264.7 macrophages, IL-1a HTRF, actives lie on both sides, screened at 100 nM (by protocol), cells primed 5 h with Pam3CSK4 first
Method in brief: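 Knockdown: 100 nM siRNA, 48h, RAW264.7. Stimulation: Pam3CSK4 5 h, then LipidA via TransIT-TKO 24 h. Output: supernatant IL-1a HTRF, negative-control-normalized, log robust z-score; viability by CellTiter-Glo.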

Sequence | z-score
GGAAUGUAACUGAAAGACUTT against Myo1c | 0.486 (inactive)
CCAUUACAGGGUUUUUUAUTT against Slc37a3 | -0.62 (inactive)
GCAACACCUUAUGUUUCAUTT against Cab39 | 1.68 (inactive)
GGCUUUCCUUCGGAAGAAUTT against Abca14 | -1.15 (inactive)
CGGCGAUGGAAAAAAAUUUTT against Tmem178 | 1.04 (inactive)
GGAGCUGACAGAGAGAUUCTT against Ankrd40 | -2.77 (active)
GGUUCAGUUUGCCAAAGACTT against Elfn1 | 1.45 (inactive)
GGCCAAUAAAGAAACAAACTT against Cst9 | 1.08 (inactive)
GAUUUUCUUUGUUCAUCUCTT against Olfr727 | -0.535 (inactive)
GCGGAAUUGGAAAAUGCCGTT against Hbs1l | 0.283 (inactive)
GGUUCUGGUAUAAGUUAACTT against Gabrg3 | 0.292 (inactive)
GGUGAAGAGACUGGAGAACTT against Cavin2 | -0.277 (inactive)
GCCGAACGUGUUUAAACUCTT against Psd3 | 0.0404 (inactive)
CCAGCUUUUGUUUGUUAGATT against Trappc11 | 0.56 (inactive)
CGAUACAGGACCGAAGGAGTT against Fhad1 | -0.196 (inactive)
CCACCUUUCGUGCAUUAUCTT against Coro6 | 1.32 (inactive)
GCGAAUCUCCUCCUAGUGATT against Arhgap28 | -0.0218 (inactive)
GCCACGACACGAUGACAUATT against Plcxd1 | 0.918 (inactive)
GGCUGGAGAUCUCUCAAAGTT against Nkain2 | 1.64 (inactive)
CCUAAAAUACUUUACCGGGTT against Bckdhb | -0.025 (inactive)
GCUAACUGCCUUGGGAAGATT against Lyl1 | 2.57 (active)
GGUAAUGUACCUAAUAUUGTT against Cnn1 | 0.307 (inactive)

Sequence | z-score
GGAGCAAGAGUCUAAAUGATT against Rubcn | -2.23 (active)
GGAGUAGCUGUACUCAACATT against Olfr790 | -0.246 (inactive)
GGUAGGAAUUUGGAAAACUTT against H2-T24 | 1.5 (inactive)
CCUUGAUCUACAUAGAACCTT against Olfr177 | 0.338 (inactive)
GCUGAACAUUAGCUUCAAUTT against Lrrc9 | -1.42 (inactive)
GGUCUUCAAGAACUGUAGCTT against Bcl11b | 1.09 (inactive)
GCUGUUCCACAUUGAAGUGTT against Pcdh18 | 2.84 (active)
CCAUAUGGUAACCAAACCGTT against Ldb1 | -0.896 (inactive)
CCGAUUGAAUUACUCAGCATT against Bcas2 | 0.226 (inactive)
GCUCCCAAGUUUACCCAGCTT against Mybphl | 0.505 (inactive)
CCCUCGUUGAAUUAAACUUTT against Zfp385b | 0.88 (inactive)
CCAAACACUAUGUGACAAGTT against Trim8 | -0.626 (inactive)
GCGUGUCCUAUAGCAUCUGTT against Cela1 | -0.106 (inactive)
GGAAUUAAAGAGGAACUCCTT against Adamts20 | 0.172 (inactive)
GAACAGUCCUUUUAUGGAUTT against Vmn1r33 | 0.38 (inactive)
GGAAAGAAACAGAAGCACATT against Il21 | -0.511 (inactive)
GGAAUUGAGGUGAUGGAUATT against Sfxn4 | -0.144 (inactive)
CCUAAUUGUAGUAGUACUATT against Olfr117 | -0.955 (inactive)
GGGAGAUUGCAUUUGGAGCTT against Olfr678 | 0.317 (inactive)
GAGCCACUUUCUCAAGUGUTT against Pou3f1 | 3.02 (active)
GGAUGCUGAGCUUUCUGACTT against Fchsd1 | 0.476 (inactive)
GCUACAGAUUAGGGACAUATT against Pcdhb2 | 4.53 (active)

Sequence | z-score
GGGCUGAUAAUGUUAGCUCTT against Olfr161 | 0.48 (inactive)
GCAUUUCCUUAACACUCCCTT against Msmb | -0.614 (inactive)
GGAUCUUAGUAAUAUUGGUTT against Ash2l | -0.72 (inactive)
GGUCUUUGAGUCUACACAGTT against Pde4dip | -2.52 (active)
GGUAAAAUGAUCCUUAGAATT against Pcdh15 | 0.145 (inactive)
UAGUCAUUGGGAUUCCUUCTT against Olfr112 | 2.98 (active)
GGCAGUACUGUCCAGAUGATT against Gsdma2 | -2.12 (active)
GGCCAAAUGAAGUCAAAAGTT against Srsf12 | -0.212 (inactive)
GCGUCAAAAUUAUCCGAAATT against Trnau1ap | 0.124 (inactive)
GGCAAUGAGUUCUGGAGUGTT against Capn8 | -0.928 (inactive)
GGAGAAAGCUGCUCAUGAATT against Caml | -0.477 (inactive)
GAGAAGAAAAAAUGCAGUGTT against Olfr825 | 0.0375 (inactive)
GGUCAUUAGUUAUUCCUACTT against Olfr600 | -1.33 (inactive)
GGGCUCUAACAUCUUAUACTT against Tbc1d31 | 1.54 (inactive)
GGUGAAGCUGAAGAAGUACTT against Chst12 | 0.975 (inactive)
CCACUGGACAGGAACAAAGTT against Rims1 | -1.2 (inactive)
GGAAAGAAGAAACAUUCCUTT against Socs5 | 0.495 (inactive)
CCAUAGAGUGGAUAGUCAUTT against Rsl1 | 0.385 (inactive)
GCUAAACGAGUUAUUGGUGTT against Ecpas | 0.829 (inactive)
GUUCUGAAAAUAGAAUAAUTT against Vmn1r16 | 0.237 (inactive)
GGUCCUCGGUUACAGAAACTT against Cnr2 | -0.263 (inactive)
GGAUUCUUGGAGCUCAUUATT against Stag3 | -2.46 (active)

Sequence | z-score
GGGCCAAUAAAGCAACUGCTT against Laptm5 | 0.704 (inactive)
GAAAAGAGGAUUCCUUGCATT against Olfr1128 | 0.726 (inactive)
GCUGUAAUUCCUAAGUUAUTT against Ubxn6 | 0.268 (inactive)
GGUCUUCCAAGAAAAAGGCTT against a | 1.07 (inactive)
GGUACGGUGUUUUGGAUACTT against Fam174a | 0.00664 (inactive)
CGAAGAAAACCAUAAGGACTT against Bdnf | -0.876 (inactive)
GGGCAAAUUAUGCUGUCAUTT against Tomm20 | -1.7 (inactive)
GGUACUUCACAAUGGACAGTT against Zcchc9 | 0.951 (inactive)
GGAUCAUUUGUUAAUGUACTT against Ddx3y | 0.0896 (inactive)
GUGGAAAUUAAUCUGGGUUTT against Tmem191c | 0.394 (inactive)
CGUGGAGAUCAUCCACUCATT against Inf2 | -2.44 (active)
CCUUUAUGGGACACUAUUUTT against Alb | 0.588 (inactive)
GGACUUGAGUCAGCUCAUCTT against Fastk | -1.38 (inactive)
GCAGCAUCCAACUUCCGCUTT against Ffar2 | 3.35 (active)
GGCAAUACGUAACAUGCCATT against Slc6a4 | -0.148 (inactive)
GCACUAUGGGUGUCAUGGUTT against Mon1a | -3.1 (active)
GGUGGGCUACGAACUAAAGTT against Prpf31 | 0.664 (inactive)
GGAUGACUGUAAGUUACGGTT against Mast2 | -0.229 (inactive)
GCUCAAUUGUUCUUCUUUUTT against Olfr806 | -1.13 (inactive)
GGAUGUCAACAUUCGAGAUTT against Tmem231 | 0.993 (inactive)
CCUUAAACUUGGCCGAGGUTT against Trmt112 | 0.748 (inactive)
GGUAUUCCAAUAACUGUACTT against Fip1l1 | -0.269 (inactive)

Sequence | z-score
CCGUUGGAGUCCAACCUAUTT against Ube2a | 2.2 (active)
UCCAAGCUGUUGUUUAUACTT against Acsl1 | -0.0655 (inactive)
GCAAUAGAAAAGUCCGUGGTT against Rbsn | -1.12 (inactive)
GGUAAUAUUUCGUGCUUUATT against Lamb1 | 2.1 (active)
CCUAUGCAUCAGACCUUUGTT against Nedd9 | 2.7 (active)
GCCAGAAAUACCUGUCGGATT against Cdc37 | -0.229 (inactive)
GCUGUGUGCCACUUUAUGUTT against Ebna1bp2 | 0.583 (inactive)
GGAGAAGCAUUAUUUUGAATT against Myb | 0.798 (inactive)
GGAAGGACUUAAAUGAUGCTT against Rnf187 | -1.18 (inactive)
CGGAUAACAAAAGUAGCAATT against Trp53rka | 0.276 (inactive)
GCUUGUUCACCCAGUUAUGTT against Hexdc | 1.15 (inactive)
GGGAGGACAUCCAGACAAUTT against Fam13b | -0.305 (inactive)
GGAAGAAGUAGCUAAAAACTT against Entpd4 | 0.488 (inactive)
GGACCGGUUUAUUUGGCGGTT against Mmp2 | 3.43 (active)
GGAUAAGACCAUCAGAUUATT against Wdr31 | 1.18 (inactive)
GGAUUGUAAUAAUGGAGCCTT against H2-M10.4 | 2.94 (active)
GGUGGUGACCUUGGAUGUUTT against Gstp3 | -0.00982 (inactive)
CCAUCAAGAUCUCUCAGUATT against A630091E08Rik | -1.25 (inactive)
GGCCGUGUUAAGGAAUCUGTT against Cidea | 0.653 (inactive)
CCUCUGCGCAAUUUAGAGATT against Npb | 1.1 (inactive)
